PubChem BioAssay (Tox21)
Unmarked numbers belong to inactive results. Records with an inconclusive call do not appear. Where a call stands in place of a potency, no number is given. The source made the active and inactive calls. Unless noted, the call rests on the fitted dose curve; in most records, active means well fitted curve in the direction sought with a large enough effect in the repeat runs; inconclusive means weak or mixed curves; inactive means no such curve, though single readings can be large; an effect the other way counts as inactive or inconclusive.

Columns and labels:
[1] = qHTS assay to identify small molecule agonists of the hypoxia (HIF-1) signaling pathway - cell viability counter screen (AID 1224844; calls by dose curve; further: nearly all actives have a fitted effect of over 50% in size)
Summary of the method: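 ME-180 HRE-bla cells, 2,000/well, 0.5% dialyzed FBS; 5 hr settle, 17 hr compound at 37C/5% CO2; CCF4-AM reporter read first, then CellTiter-Glo luminescence after 30 min RT.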

[2] = qHTS assay to identify small molecule agonists of the hypoxia (HIF-1) signaling pathway (AID 1224846; active means well fitted activation curve with a large enough effect in the signal ratio in the repeat runs, not every such curve was filed as active; the % refers to the signal ratio)
Summary of the method: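 Cell line: CellSensor HRE-bla ME-180; 2,000 cells/well; 0.5% dialyzed FBS; 5 h preincubation; DMSO compound pin transfer; 17 h, 37C, 5% CO2; CCF4-AM added; bla FRET signal scored for activation.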

[3] = qHTS assay to identify small molecule agonists of H2AX - cell viability counter screen (AID 1224847; calls by dose curve; further: top concentration of the series differs between compounds; nearly all actives have a fitted effect of over 30% in size)
Summary of the method: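 CHO-K1 cells plated overnight at 37C, then exposed 3 h at 37C to compounds at 15 concentrations (0.76% DMSO final). Viability by CellTiter-Glo luminescence after 30 min at room temperature.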

[4] = qHTS RealTime-Glo MT Cell Viability Assay in HepG2 cells - 24 hour (AID 1224867); further: nearly all actives have a fitted effect of over 50% in size
Summary of the method: (§1)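 Real-time, nonlytic viability: 600 HepG2 cells/well mixed with NanoLuc enzyme plus prosubstrate; 5 h settle, compound (DMSO) added by pintool; luminescence monitored over 40 h at 37 C.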

[5] = qHTS RealTime-Glo MT Cell Viability Assay in HEK293 cells - 32 hour (AID 1224868); further: top concentration of the series differs between compounds; nearly all actives have a fitted effect of over 50% in size
Summary of the method: (§2)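 Cells + reagent dispensed (600 cells/well, HEK293) → 5 h at 37 C/5% CO2 → 23 nL compound in DMSO pinned → 40 h at 37 C → luminescence read at 0, 8, 16, 24, 32, 40 h.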

[6] = A CellTox Green Cytotoxicity Assay to monitor cytotoxicity in HEK293 cells - 0 hour (AID 1224869); further: nearly all actives have a fitted effect of over 50% in size
Summary of the method: (§3)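 Nonlytic real-time cytotoxicity: HEK293 + CellTox Green reagent plated, 5 h preincubation, pintool compound addition (23 nL in DMSO), 37 C for 40 h, fluorescence measured at successive time points.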

[7] = qHTS RealTime-Glo MT Cell Viability Assay in HepG2 cells - 40 hour (AID 1224870); further: nearly all actives have a fitted effect of over 50% in size
Summary of the method: (§4)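 HepG2 cells mixed with RealTime-Glo MT reagents (NanoLuc plus cell-permeant prosubstrate) were seeded at 600 cells/well, incubated 5 h at 37 C/5% CO2, then pinned with compounds in DMSO; nonlytic luminescence tracked viability during 40 h treatment.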

[8] = A CellTox Green Cytotoxicity Assay to monitor cytotoxicity in HEK293 cells - 40 hour (AID 1224871); further: nearly all actives have a fitted effect of over 45% in size
Summary of the method: as §3

[9] = qHTS RealTime-Glo MT Cell Viability Assay in HEK293 cells - 16 hour (AID 1224872)
Summary of the method: as §2

[10] = qHTS RealTime-Glo MT Cell Viability Assay in HepG2 cells - 8 hour (AID 1224873); further: nearly all actives have a fitted effect of over 55% in size
Summary of the method: as §4

[11] = qHTS RealTime-Glo MT Cell Viability Assay in HEK293 cells - 40 hour (AID 1224874); settings: RealTime-Glo luminescence; max response: stronger effect = lower value; further: nearly all actives have a fitted effect of over 50% in size
Summary of the method: (§5)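 Cells were seeded together with NanoLuc luciferase and a prosubstrate that viable cells reduce to a luciferase substrate. After a 5 h incubation at 37 C/5% CO2, compounds were added and luminescence was measured repeatedly during 40 h of treatment.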

[12] = A CellTox Green Cytotoxicity Assay to monitor cytotoxicity in HEK293 cells - 24 hour (AID 1224875); further: nearly all actives have a fitted effect of over 45% in size
Summary of the method: as §3

[13] = A CellTox Green Cytotoxicity Assay to monitor cytotoxicity in HepG2 cells - 16 hour (AID 1224876); further: nearly all actives have a fitted effect of over 45% in size
Summary of the method: (§6)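 Read-out is fluorescence of a cyanine dye excluded from live cells that stains DNA of dead HepG2 cells, with signal proportional to cytotoxicity. Plates were read at 0, 8, 16, 24, 32 and 40 h after compound addition.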

[14] = qHTS RealTime-Glo MT Cell Viability Assay in HepG2 cells - 32 hour (AID 1224877); further: nearly all actives have a fitted effect of over 55% in size
Summary of the method: as §1

[15] = A CellTox Green Cytotoxicity Assay to monitor cytotoxicity in HepG2 cells - 24 hour (AID 1224878); further: nearly all actives have a fitted effect of over 45% in size
Summary of the method: as §6

[16] = A CellTox Green Cytotoxicity Assay to monitor cytotoxicity in HepG2 cells - 40 hour (AID 1224879); further: nearly all actives have a fitted effect of over 40% in size
Summary of the method: as §6

[17] = qHTS RealTime-Glo MT Cell Viability Assay in HEK293 cells - 0 hour (AID 1224880)
Summary of the method: as §5

[18] = qHTS assay to identify small molecule agonists of H2AX (AID 1224845; active means well fitted activation curve with a large enough effect in the signal ratio in the repeat runs, not every such curve was filed as active; the % refers to the signal ratio; further: potency means the concentration at half of the fitted maximal effect)
Summary of the method: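 Wild-type CHO-K1 cells plated overnight, then exposed 3 hr at 37C to compounds at 15 concentrations (0.76% DMSO). Lysed, then HTRF anti-pH2AX(S139)-cryptate/anti-H2AX-d2 detection after 24 hr at room temperature; emissions 665 and 620 nm.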

[19] = qHTS assay to identify small molecule agonists of the estrogen related receptor (ERR) signaling pathway from Tox21 library (AID 1224849; calls by dose curve; further: nearly all actives have a fitted effect of over 15% in size); settings: ERR reporter cell line, ONE-Glo luciferase, 18 h; at 92.4 µM (top of the series) unless noted
Summary of the method: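 ERR cells, 6 h pre-incubation 37 C/5% CO2; cpd in DMSO pinned; 18 h 37 C; ONE-Glo added, 30 min RT; luminescence read. Agonist mode, qHTS.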

[20] = qHTS assay to identify small molecule antagonists of the estrogen related receptor (ERR) signaling pathway from Tox21 library (AID 1224848); further: nearly all actives have a fitted effect of over 50% in size
Summary of the method: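 Screening used an ERR reporter line supplied by NTP, exposed for 18 h at 37 C to library compounds delivered in DMSO. Signal was luciferase luminescence developed with ONE-Glo at room temperature for 30 min.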

SMILES | Potency [1] | outcome [2] | Potency [3] | Potency [4] | Potency [5] | Potency [6] | Potency [7] | Potency [8] | Potency [9] | Potency [10] | max response [11] | Potency [12] | Potency [13] | Potency [14] | Potency [15] | Potency [16] | outcome [17] | Potency [18] | activity change, positive = activation [19] | Potency [20]
Oc1c(Cl)cccc1Cl | inactive | inactive | inactive | inactive | inactive | inactive | inactive | inactive | inactive | inactive | 0.323% | inactive | inactive | inactive | inactive | inactive | inactive | – | – | –
C#C[C@]1(O)C=C[C@H]2[C@@H]3CCC4=CC(=O)CC[C@@H]4[C@H]3CC[C@@]21CC | inactive | – | inactive | inactive | – | inactive | inactive | inactive | – | inactive | – | inactive | inactive | inactive | inactive | inactive | inactive | 19.6 µM (active) | – | –
ClCC(Cl)Cl | inactive | inactive | inactive | inactive | inactive | inactive | inactive | inactive | inactive | inactive | -2.64% | inactive | inactive | inactive | inactive | inactive | inactive | – | – | –
N#CC(O)c1ccccc1 (stereo unspecified) | inactive | inactive | inactive | inactive | inactive | inactive | inactive | inactive | inactive | inactive | 19.9% | – | inactive | inactive | inactive | inactive | inactive | – | – | –
CCN(CC)C(=O)[C@@H]1C=C2c3cccc4[nH]cc(c34)C[C@H]2N(C)C1 | inactive | inactive | inactive | inactive | – | inactive | inactive | inactive | inactive | inactive | – | – | inactive | inactive | inactive | inactive | inactive | – | -24.6% [at 240 µM] | –
Clc1cccc(N2CCNCC2)c1 | inactive | – | inactive | – | inactive | inactive | inactive | inactive | inactive | inactive | 8.54% | inactive | inactive | inactive | inactive | inactive | inactive | inactive | – | –
NC(=O)O | inactive | inactive | inactive | inactive | inactive | inactive | inactive | inactive | inactive | inactive | 3.48% | inactive | inactive | inactive | inactive | inactive | inactive | – | -1.74% | inactive
COc1ccc2c(c1OC)CN1CCc3cc4c(cc3C1C2)OCO4 (stereo unspecified) | inactive | – | – | inactive | – | inactive | inactive | – | – | inactive | – | inactive | inactive | inactive | inactive | inactive | inactive | inactive | – | –
